Source: PubChem BioAssay
TDP1 cell noCPT – qHTS for Inhibitors of human tyrosyl-DNA phosphodiesterase 1 (TDP1): qHTS in cells in absence of CPT; DT40 Tdp1-/- hTDP1 cells, no CPT, ATP luminescence, 48 h; Potency, µM (series often up to 46.2 µM), without a hit: at the top dose activity change, negative = growth inhibition, actives largely listed as inhibitors; 420,000 compounds, 15% hits; AID 686978, 2013; also: % is scaled to controls: 0 for no effect and ±100 for the full control effect; nearly all actives have a fitted effect of over 55% in size
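Compound effects on proliferation are scored in DT40 Tdp1-/-;hTDP1 cells in the absence of CPT. ATP levels (CellTiter-Glo luminescence) are recorded after a ≥48 hr, 37 °C incubation.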
HepG2 viability – qHTS for Inhibitors of TGF-b: Cytotox Counterscreen | HepG2 CAGA-GFP viability, ATP luminescence, 18 h | Potency, µM (series often up to 46.1 µM), without a hit: at the top dose activity change, negative = cytotoxicity, hits mostly cytotoxic | 410,000 compounds, 0.76% hits
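CellTiter-Glo luminescence gave cytotoxicity after 18 hours at 37 degrees C. The cells were HepG2 CAGA-GFP in 1% FBS DMEM, stimulated with 500 pg/mL TGF-beta after compound addition. %Activity was normalised to no-cell wells (complete cell-killing) and DMSO (no toxicity), and curves were fitted and classified.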
HT1080 IDH1KD tx – qHTS for induction of synthetic lethality in tumor cells producing 2HG: qHTS for the HT-1080-IDH1KD cell line; HT-1080 IDH1 knockdown viability, ATP luminescence, 48 h; Potency, µM (top dose mostly 46.1 µM), for the others: at the highest dose activity, negative = toxicity, usual class: cytotoxic; 360,000 compounds, 2% hits;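 also: 0% = DMSO wells and -100% = cell-free medium wells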
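Cytotoxicity counter-line: IDH1KD HT-1080, 48 h, CellTiter-Glo. Curves classed by r2, magnitude and activity.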
TDP1 cell CPT – qHTS for Inhibitors of human tyrosyl-DNA phosphodiesterase 1 (TDP1): qHTS in cells in presence of CPT; chicken DT40 Tdp1-/-;hTDP1 cells + 20 nM CPT, ATP luminescence, 48 h; Potency, µM (top dose mostly 46.2 µM), without a hit: at the highest dose activity change, negative = growth inhibition, actives largely listed as inhibitors; 420,000 compounds, 12% hits; AID 686979, 2013; also: % is scaled to controls: 0 for no effect and ±100 for the full control effect; nearly all actives have a fitted effect of over 55% in size
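Cell growth measured by CellTiter-Glo luminescence after a minimum 48 h, 37 C compound exposure with 20 nM CPT in Tdp1-knockout DT40 cells stably expressing hTDP1, seeded 400/well; qHTS titration format.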
TGFb inhibitor – qHTS for Inhibitors of TGF-b; HepG2 CAGA-GFP TGF-b/SMAD3 reporter, GFP fluorescence, 18 h; TGF-beta stimulated, 500 pg/mL final; Potency, µM (doses to about 46.1 µM), for the others: at the top dose activity, negative = inhibition, usual class: inhibitors; 410,000 compounds, 1.2% hits; also: % is scaled to controls: 0 for no effect and ±100 for the full control effect; nearly all actives have a fitted effect of over 65% in size
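Cell-based qHTS in HEPG2 carrying a CAGA-GFP Smad reporter; compounds added before 500 pg/mL final TGF-beta, 18 h incubation at 37 degrees C, GFP fluorescence quantified per cell by imaging cytometry.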
HT1080NT lethal – qHTS for induction of synthetic lethality in tumor cells producing 2HG: qHTS for the HT-1080-NT fibrosarcoma cell line; HT-1080-NT fibrosarcoma viability, CellTiter-Glo ATP luminescence, 48 h; Potency, µM (titrated, usually from 46.1 µM), inactives show top-dose activity, negative = less viability, most hits filed as cytotoxic; 360,000 compounds, 1.6% hits; AID 686970, 2013;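 also: NT is the 2HG producing partner of a matched IDH1 knockdown line; 0% = DMSO-treated cells and -100% = media-only wells without cells; nearly all actives have a fitted effect of over 55% in size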
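Viability by CellTiter-Glo luminescence after 48 h compound exposure at 37C of HT-1080-NT cells (750/well, RPMI, 5% FBS). % activity scaled between DMSO wells and medium-only wells, then curve-fitted and categorized by curve class.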
* = called active by the depositor. Sampled rows, rich in hits. Any-hit rate of the full collection: about 17%. Calls follow the shape of the dose curve; as a rule, active = well fitted curve in the direction sought with a large enough effect; inconclusive = small, poorly fitted or top-dose-only effect, or another doubt; inactive = no such curve, though single readings can be large; an effect the other way counts as inactive or inconclusive. Potency is read from the fitted curve at half-maximal effect.

`COc1ccc(Nc2ncnc3onc(C)c23)cc1Cl` gave TDP1 cell noCPT inconclusive, HepG2 viability -2.0%, TDP1 cell CPT -6.2% and TGFb inhibitor 8.9%.
COc1ccc(C2CC(c3cccs3)=NN2C(=O)CSc2nc3c(cnn3-c3ccccc3)c(=O)[nH]2)cc1 (stereo unspecified) was read as TDP1 cell noCPT inconclusive, HepG2 viability -14.3%, HT1080 IDH1KD tx 5.0%, TDP1 cell CPT inconclusive, TGFb inhibitor 2.7% and HT1080NT lethal -0.3%.
Screening Cc1ccc(-n2cc3c(c2-c2ccccc2Br)c(=O)n(C)c(=O)n3C)cc1N returned TDP1 cell noCPT inconclusive, HepG2 viability -37.7%, TDP1 cell CPT inconclusive and TGFb inhibitor inconclusive.
For Cc1ccc(CN(C(=O)COc2cccc([N+](=O)[O-])c2)c2ccccn2)cc1 the results were TDP1 cell noCPT 20.6µM*, HepG2 viability -12.8%, TDP1 cell CPT inconclusive and TGFb inhibitor -14.4%.
`CSc1ncccc1C(=O)NCC1Cc2cc(F)cc(-c3cncnc3)c2O1` (stereo unspecified) gave TDP1 cell noCPT -7.7% and TDP1 cell CPT 6.8%.
Screening C=C(C1=CCN(S(=O)C(C)(C)C)[C@@H]1CCO)c1ccccc1 (stereo partly specified) returned TDP1 cell noCPT 23.1µM*, HepG2 viability -19.9%, HT1080 IDH1KD tx -5.2%, TDP1 cell CPT 7.31µM*, TGFb inhibitor -6.4% and HT1080NT lethal -1.4%.
Cc1c(CCC(=O)NCCCn2ccnc2)c(=O)oc2c(C)c3occ(C(C)(C)C)c3cc12 was read as TDP1 cell noCPT 20.6µM*, HepG2 viability -25.0%, HT1080 IDH1KD tx 18.4µM*, TDP1 cell CPT inconclusive, TGFb inhibitor inconclusive and HT1080NT lethal inconclusive.
Screening Cc1ccc(/C(=N\O)c2oc3c(C)c4oc(=O)cc(C)c4cc3c2C)cc1 returned TDP1 cell noCPT 16.4µM*, HepG2 viability -17.6%, HT1080 IDH1KD tx 23.1µM*, TDP1 cell CPT 18.4µM*, TGFb inhibitor inconclusive and HT1080NT lethal inconclusive.
Screening O=C(CSc1nc2c([nH]c3ccccc32)c(=O)n1-c1ccccc1F)Nc1cccc(Cl)c1 returned TDP1 cell noCPT 20.6µM*, HepG2 viability -34.3%, TDP1 cell CPT inconclusive and TGFb inhibitor inconclusive.
For COc1ccc(CNC(=O)c2cc(-c3cccs3)nc3ccccc23)c(OC)c1 the results were TDP1 cell noCPT inconclusive, HepG2 viability 1.7%, TDP1 cell CPT 2.59µM* and TGFb inhibitor -9.8%.
CCCCOc1cccc(/C=N/NC(=O)c2csc(C)c2C)c1 was read as TDP1 cell noCPT 23.1µM*, HepG2 viability -4.8%, HT1080 IDH1KD tx -21.2%, TDP1 cell CPT inconclusive, TGFb inhibitor -0.1% and HT1080NT lethal -16.9%.
For CCOC(=O)C1CCCN(C(=O)c2cc(F)cc(F)c2)CC1 (stereo unspecified) the results were TDP1 cell noCPT 6.6%, HepG2 viability 2.1%, HT1080 IDH1KD tx 23.7%, TDP1 cell CPT -7.7%, TGFb inhibitor 8.0% and HT1080NT lethal 21.5%.
Screening O=C(Nc1nnc(SCC(=O)N2CCCc3ccccc32)s1)c1ccc2ccccc2c1 returned TDP1 cell noCPT inconclusive, HepG2 viability 2.8%, HT1080 IDH1KD tx 0.3%, TDP1 cell CPT -26.5%, TGFb inhibitor -13.9% and HT1080NT lethal -2.1%.
COc1ccc(N2CCN(C(CNS(=O)(=O)c3c(C)cc(C)cc3C)c3ccco3)CC2)cc1 (stereo unspecified) was read as TDP1 cell noCPT 25.9µM*, HepG2 viability -15.0%, TDP1 cell CPT inconclusive and TGFb inhibitor -18.3%.
Screening CC(C)c1ccc(NC(=O)C[n+]2ccn(C3=C([O-])c4ccccc4C3=O)c2)cc1 returned TDP1 cell noCPT -26.3%, HepG2 viability -2.6%, HT1080 IDH1KD tx -13.2%, TDP1 cell CPT -1.4%, TGFb inhibitor -8.5% and HT1080NT lethal -12.1%.
`CCOC(=O)C(C#N)=C1CCN(Cc2ccccc2)CC1` gave TDP1 cell noCPT -11.6%, HepG2 viability -32.2%, HT1080 IDH1KD tx -2.4%, TDP1 cell CPT -10.8%, TGFb inhibitor -1.3% and HT1080NT lethal -0.7%.
For COc1ccc(-c2n[nH]c(=S)nc2-c2ccc(OC)cc2)cc1 the results were TDP1 cell noCPT 10.0%, HepG2 viability 0.5%, HT1080 IDH1KD tx 4.1%, TDP1 cell CPT 3.7%, TGFb inhibitor -22.6% and HT1080NT lethal 0.0%.
CCOc1ccc(N2CC(C(=O)Nc3ccccc3N3CCOCC3)CC2=O)cc1 (stereo unspecified) was read as TDP1 cell noCPT 1.9%, HepG2 viability -8.6%, HT1080 IDH1KD tx -0.1%, TDP1 cell CPT inconclusive, TGFb inhibitor -5.0% and HT1080NT lethal -3.7%.
Screening O=C(Nc1cccc(F)c1)c1cc(S(=O)(=O)NCCC2=CCCCC2)ccc1F returned TDP1 cell noCPT inconclusive, HepG2 viability 14.1µM*, HT1080 IDH1KD tx inconclusive, TDP1 cell CPT inconclusive, TGFb inhibitor inconclusive and HT1080NT lethal inconclusive.
`Cc1cc(C(=O)COC(=O)c2ccc(O)cc2O)c(C)n1-c1ccc(OC(F)F)cc1` gave TDP1 cell noCPT 7.31µM*, HepG2 viability -16.2%, HT1080 IDH1KD tx -19.9%, TDP1 cell CPT 20.6µM*, TGFb inhibitor inconclusive and HT1080NT lethal -7.4%.
For O=[N+]([O-])c1ccc(Sc2nccn2Cc2ccccc2)c([N+](=O)[O-])c1 the results were TDP1 cell noCPT 5.8µM*, HepG2 viability -80.6%, HT1080 IDH1KD tx inconclusive, TDP1 cell CPT 6.51µM*, TGFb inhibitor inconclusive and HT1080NT lethal -1.3%.
For c1ccc(-c2ccc(N3CCCC4(CCNCC4)C3)cc2)cc1 the results were TDP1 cell noCPT 2.59µM* and TDP1 cell CPT 5.8µM*.
